# HP1b chromo inh – inhibitors of HP1-beta chromodomain binding to methylated histone tails. Potency, µM (series often up to 114 µM), for inactives: at the highest dose activity change, negative = inhibition, hits mostly inhibitors. AlphaScreen HP1-beta / biotin-H3K9me3 peptide binding. P83916. 390,000 compounds, 0.56% hits; note: nearly all actives have a fitted effect of over 70% in size
#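 Compound inhibition of the preformed complex between 50 nM HP1-beta and 50 nM biotinylated H3K9me3 peptide was read by AlphaScreen. Buffer was PBS pH 7.4 with 0.01% Tween-20. Incubations ran 30 min at room temperature, with 10 ug/mL donor/acceptor beads.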
# Sfp PPTase inh – blocks B. subtilis Sfp PPTase activity; Q9F4F7; Biochemical Sfp PPTase activity, qHTS; Potency, µM, without a hit: largest response in the series, negative = inhibition, most hits filed as inhibitors; 310,000 compounds, 3.5% hits; AID 1490;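 note: the enzyme is Sfp with the accession as filed and its product quenches rhodamine fluorescence; 0% = enzyme reaction without inhibitor and -100% = no enzyme wells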
#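 Buffer: 50 mM Hepes-Na pH 7.6, 10 mM MgCl2, 0.01% Nonidet P-40, 0.01% BSA. Enzyme 15 nM, pre-exposed to compound 15 min; substrates then added and fluorescence change tracked over 30 min.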
# JMJD2A Tudor inh – inhibitors of human JMJD2A Tudor domain; AID 504339; O75164; AlphaScreen JMJD2A-Tudor / H3K4me3 peptide binding; Potency, µM (titrated, usually from 114 µM), inactives show at the highest dose activity change, negative = inhibition, most hits filed as inhibitors; 390,000 compounds, 4.4% hits; note: % is set by controls: 0 for no effect and ±100 for the full control effect; nearly all actives have a fitted effect of over 50% in size
# G9a block – blocks human histone lysine methyltransferase G9a. Q96KQ7. 350,000 compounds, 8.8% hits. Potency, µM (highest dose often 102 µM), for inactives: at the highest dose activity, negative = inhibition, usual class: inhibitors. G9a H3K9 monomethylation, AlphaScreen, 2 h; note: % is set by controls: 0 for no effect and ±100 for the full control effect; nearly all actives have a fitted effect of over 75% in size
#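 Signal arises when biotinylated H3K9 peptide, once monomethylated, bridges streptavidin donor and antibody-captured acceptor beads. Enzyme at 20 nM was preincubated 15 min with test compounds; peptide 500 nM and SAM 20 uM then reacted for 2 h.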
# BAZ2B inh – inhibitors of human BAZ2B bromodomain; 360,000 compounds, 4.4% hits; Q9UIF8; AID 504333; Potency, µM (series often up to 114 µM), for the others: at the highest dose activity change, negative = inhibition, most hits filed as inhibitors; AlphaScreen BAZ2B-H3K14Ac peptide displacement; note: % is set by controls: 0 for no effect and ±100 for the full control effect; nearly all actives have a fitted effect of over 60% in size
#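 BAZ2B (50 nM) with biotin-H3(5-23)K14Ac peptide (50 nM) in PBS pH 7.4, 0.01% Tween-20, preformed 30 min, then compound 30 min at room temperature; top concentration 110uM. AlphaScreen streptavidin donor/nickel chelate acceptor beads (10 ug/mL final), 20 min dark, signal read.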
# PLK1 PBD block – PLK1 (human) polo-box domain binding inhibition; P53350; Potency, µM, inactives show max response, negative = inhibition, usual class: inhibitors; Plk1 PBD binding of FITC phosphopeptide, fluorescence polarization; AID 720504; 360,000 compounds, 2.8% hits; note: series mostly up to about 57 µM; % is set by controls: 0 for no effect and ±100 for the full control effect; nearly all actives have a fitted effect of over 65% in size
# An asterisk follows results filed as active; u = inconclusive; x = no result given; ! = repeats disagree; [ ] = another dose, or the depositor's remark. Rows were chosen to be rich in hits. Some 12% of all compounds tested hit in one or more screens of this group. Calls come from the whole dose curve; as a rule, active = well fitted curve in the direction sought with a large enough effect; inconclusive = small, poorly fitted or top-dose-only effect, or another doubt; inactive = no such curve, though single readings can be large; an effect the other way counts as inactive or inconclusive. Potency is the fitted concentration of half-maximal effect.
SMILES,HP1b chromo inh,Sfp PPTase inh,JMJD2A Tudor inh,G9a block,BAZ2B inh,PLK1 PBD block
CCSC(C)CC1CC(=O)CC(=O)C1 (stereo not given),22.0%,-6.0%,-15.6%,56.2µM*,-4.6%,-12.4%
COc1ccc(CCNC(=O)C(C(=O)c2ccccc2)n2cc(Cl)ccc2=O)cc1OC (stereo not given),41.1%,12.9%,-3.4%,50.1µM*,8.8%,-6.6%
CCOc1ccc(NC(=O)N[C@@H](CCSC)C(=O)OC)cc1,16.3%,21.6%,-16.0%,3.2%[12.7 µM],12.7%,-5.2%
COc1cccc(CN2C[C@]34C=C[C@@H](C[C@@H]3S2(=O)=O)O4)c1,25.7%,89.1µM*,-10.6%,0.2%[59 µM],5.7%,-8.6%
Cc1ccc(N(CC(=O)NCCSc2ccccn2)S(C)(=O)=O)cc1,32.8%,-6.6%,-7.9%,28.2µM*,-2.1%,u
Cc1cccc(NCc2ccc(O)c3ncccc23)c1C,-4.4%,27.0%,u,0.398µM*,56.2µM*,5.97µM*
CCN(c1ccccc1)S(=O)(=O)c1ccc(C(=O)N(CCN(C)C)c2nc3c(F)cc(F)cc3s2)cc1,x,3.4%,x,44.7µM*,-14.6%,x
COc1ccc(/C=C2/NC(=O)N(CC(=O)Nc3cccc(C)c3)C2=O)cc1O,33.9%,-5.8%,-2.1%,18.6%[59 µM],-3.3%,-6.9%
Cn1nc(-c2ccccc2F)c2cc(C(=O)NCc3ccccc3Cl)sc21,13.9%,x,-6.3%,-28.7%[59 µM],-9.4%,x
CCC1(c2ccc(F)cc2)NC(=O)N(CC(=O)Nc2ccc(N3CCCCC3)cc2)C1=O (stereo not given),-47.8%,x,44.7µM*,-5.8%[0.501 µM],44.7µM*,-9.2%
CCOC(=O)C1C(=O)CC(C)(O)C(C(=O)OCC)C1c1ccc(N(CC)CC)cc1 (stereo not given),5.4%,14.7%,-23.2%,14.1µM*,-19.0%,-6.7%
Cc1nc2cnc(N3CCN(C)CC3)nc2n(Cc2ccc(F)cc2)c1=O,x,10.0%,x,0.9%[0.501 µM],x,x
Cn1c(=O)c2[nH]c(=O)cnc2n(C)c1=S,-10.0%,17.8µM*,-5.8%,50.1µM*,-14.8%,29.9µM*
CCCC1NC(C(=O)O)Cc2c1[nH]c1ccccc21 (stereo not given),-4.1%,-17.3%,15.8µM*,x,-4.4%,18.9µM*
C[C@@H]1O[C@@H](OC2C(O)C(OCCc3ccc(O)c(O)c3)OC(CO)C2OC(=O)/C=C/c2ccc(O)c(O)c2)[C@H](O)[C@H](O)[C@H]1O (stereo not given in full),x,x,x,u,31.6µM*,x
CN(CC(=O)Nc1cccc(F)c1)C(=O)c1ccc(-c2cccc(C(F)(F)F)c2)o1,10.7%,x,-29.0%,17.8µM*,-7.8%,-11.3%
CCC(C)C(=O)OC1CCC=C2C=CC(C)C(CCC3CC(O)CC(=O)O3)[C@@H]21 (stereo not given in full),x,14.5%,x,-0.3%[12.7 µM],x,x
CCOC(=O)C1CCN(Cc2cc(=O)oc3cc(C)ccc23)CC1,37.6%,11.8%,-10.4%,-5.2%,-0.1%,-3.0%
O=C(NCc1ccc(Cl)cc1Cl)c1cccc(N2CCCS2(=O)=O)c1,15.4%,x,-10.9%,-4.7%[59 µM],-2.4%,x
Clc1cccc(CN2CCN(Cc3ccco3)CC2)c1,20µM*,u,1.78µM*,7.94µM*,17.8µM*,8.2%
O=C(N/N=C\c1ccc(CN(Cc2ccc(Cl)cc2)S(=O)(=O)c2ccccc2)o1)C(=O)Nc1ccc(F)cc1,-13.0%,-12.1%,-26.0%[11.4 µM],u,0.1%,26.7µM*
Cc1ccc(-c2csc(NC(=S)NC(=O)c3cccs3)n2)cc1,27.1%,0.8%,-12.0%,-3.9%[59 µM],-17.1%,-1.0%
COc1ccc(N2CCN(c3cc(C)nc4ccc(OC)cc34)CC2)cc1,u,-13.0%,44.7µM*,50.1µM*,31.6µM*,-6.6%
COc1ccc2c(C)cc(SCC(=O)Nc3nsc(-c4ccc(C)cc4)n3)nc2c1,51.6%,-3.8%,-21.8%,1.9%,-2.6%,-2.3%
CC1(C(=O)Nc2ccc3c(c2)OCCO3)CCC(=O)N1C1CCN(Cc2ccccc2)CC1 (stereo not given),x,x,x,x,x,-6.6%
SMILES,HP1b chromo inh,Sfp PPTase inh,JMJD2A Tudor inh,G9a block,BAZ2B inh,PLK1 PBD block
Cc1ccc(CN2CCN(/N=C/c3cccs3)CC2)cc1,u,-2.7%,-25.2%[57.1 µM],u,44.7µM*,-8.4%
CCOC(=O)/C(C#N)=C\c1cc(OC)c(OC)cc1[N+](=O)[O-],u,-7.5%,11.2µM*,19.4%[0.501 µM],-11.6%,7.52µM*
COc1ccc(S(=O)(=O)N2CCCCCC2)cc1,16.1%,22.6%,-14.4%,-0.8%[59 µM],-2.8%,-6.2%
CCC(=O)NC(c1cc(Cl)c2ccccc2c1O)C1CC1 (stereo not given),41.2%,x,-8.5%,-1.4%[0.501 µM],-4.7%,x
O=C(O)Cc1ccc2c(c1)Cc1cccnc1O2,x,x,x,x,x,2.3%
O=C(O)c1ccc(/C=C2\SC(=Nc3ccccc3)N(c3ccccc3)C2=O)cc1,24.5%,79.4µM*,-18.4%,u,-6.9%,-7.7%
Cc1c(Cl)cccc1-n1ncc(C(=O)N2CCc3ccccc3C2)c1C1CCN(C(=O)OC(C)(C)C)CC1,24.0%,x,-11.0%,-5.8%[59 µM],-1.9%[57.1 µM],x
S=C(NCC1CCCO1)N1CCN(c2nc(-c3ccccc3)cs2)CC1 (stereo not given),-1.2%,5.5%,u,50.1µM*,u,-10.2%
Cn1cc(C(CO)Cc2ccccc2)c2ccccc21 (stereo not given),14.4%,x,-34.5%,14.4%[2.33 µM],-38.1%,-4.6%
Cc1ccc(C2/C(=C(\O)c3ccc4c(c3)OCCO4)C(=O)C(=O)N2CC2CCCO2)cc1 (stereo not given),-0.7%,0.6%,u,50.1µM*,-26.6%,-9.2%
CCOC(=O)c1ccc(NC(=O)c2cc3c(n(-c4ccc(C)cc4)c2=O)CC(C)(C)CC3=O)cc1,35.6%,x,-16.6%,u,-1.0%,x
CNC(=S)N/N=C/c1ccc2c(c1)OCCO2,29.9%,u,-7.8%,-9.5%[59 µM],0.1%,-0.9%
CNc1cccnc1C=NNC(N)=S,27.8%,x,79.4µM*,x,x,-10.0%
CCN1C(=NCCN2CCOCC2)N[C@@H](CCc2ccccc2)C(C(=O)OC)=C1C,x,6.1%,x,5.1%[12.7 µM],-9.5%,x
COc1cc(CN2CCN(CCCc3ccccc3)C(CCO)C2)cc(OC)c1O (stereo not given),22.6%,-4.7%,-9.2%,39.8µM*,4.1%,-24.6%
COc1cc(C2/C(=C(\O)c3ccc4c(c3)OCCO4)C(=O)C(=O)N2Cc2ccco2)cc(OC)c1OC (stereo not given),12.2%,u,-15.8%,50.1µM*,-36.2%,-3.9%
COc1ccc(Nc2nc(N)nc(N)c2S(=O)(=O)c2ccccc2)cc1,23.8%,x,-29.1%,-15.4%[59 µM],-29.0%,x
COc1ccccc1S(=O)Cc1ccc(C(=O)NCCc2ccc(Cl)cc2)o1 (stereo not given),71.8%,-7.2%,-7.6%,39.8µM*,0.6%,-20.5%
O=C(/C=C/c1ccccc1)NNc1ccc(Cl)cc1,30.3%,-15.4%,0.7%,8.91µM*,u,-9.6%
COc1ccc(CNC(=O)Cn2c(=O)n(CC(=O)N3CCCCC3)c(=O)c3sccc32)cc1,5.1%[57 µM],11.1%,-11.2%,34.8%,-22.8%,-11.9%
